In PubChem BioAssay AID720697 (Broad Institute, 2013):
Entries with a potency or affinity are not part of this list. Results filed as inconclusive are left out. A number with no mark means an inactive call.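 The calls were made as follows: active = signal loss with fitted half-maximal concentration at or below twice the top valid tested dose in every test run; inconclusive = runs disagree, flat 30 to 70% signal loss, or poor fit; inactive = all runs flat, opposite direction, or potency beyond limit.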

Test: HEK293T cytotoxicity, dose response, cytotoxicity control for miR-122 modulator project, cell-based, inhibitor set, cherry-pick, set 2 (AID 720697);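 also: 0% = median of neutral control wells and -100% = MG132 positive control wells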
Conditions: HEK293T viability, CellTiter-Glo luminescence, 48 h; series mostly up to 26 µM; activity change, negative = cytotoxicity: at the top concentration

SMILES	activity change, negative = cytotoxicity
COC(=O)c1c(N)nc(C)n1-c1ccc(OC)cc1	55.2%
CCCC(=O)Nc1ccc2c(c1)C(=O)N(C)[C@@H]1CC[C@H](CC(=O)NCCN3CCCCC3)O[C@H]1CO2	-14.8%
CN(c1ccccc1)S(=O)(=O)c1ccc(C(=O)Nc2cccc(S(=O)(=O)N3CCOCC3)c2)cc1	-17.8%
